A selection: hits, their analogues and other compounds. The true share with any hit is near 0.56%.
Glyco luc inh – blocks N-linked glycosylation in D54 reporter cells; D54 ERlucT glycosylation luciferase reporter, 24 h; percent of 100 nM tunicamycin response; reporter increase, % at 12.5 µM; 360,000 tested, 0.23% active; AID 588692;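 active = mean luciferase reporter signal, scaled so untreated is 0 and the glycosylation-blocking control 100, at or above a set limit in every replicate; inconclusive = mean reaches the limit but not every replicate does; inactive = mean below the limit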;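 also: luciferase carries N-glycosylation sites so blocking glycosylation raises the light; 0% = median of neutral control wells and 100% = median of 100 nM tunicamycin wells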
PDI inh – PDI (human) enzyme inhibition. P07237. PDI insulin aggregation turbidity, A650, 90 min. inhibition, % at 10 µM. 350,000 tested, 0.052% active. AID 588391;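 active = mean inhibition across replicates of 30% or more, whatever share of single replicates reach that level; inconclusive = mean inhibition below 30% while every single replicate reaches 30%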
Vif inh – inhibitors of HIV Vif; HEK293T cells, Vif self-association by quenched fluorescence, imaging, 24 h; inhibition, % at 7.49 µM; 340,000 tested, 0.35% active; in the data active = inhibition above about 50%, passing the limit was not always enough; inconclusive = no clear call, values can overlap the other calls; inactive = below about 31%
ERp5 inh – blocks human ERp5 reductase activity on insulin. inhibition, % at 9.99 µM. ERp5 insulin aggregation, absorbance 650 nm, 90 min. 350,000 tested, 0.05% active. AID 651711. Q15084;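 active = mean replicate inhibition above about 25%, with every replicate also reaching it, limit read from the data, passing the limit was not always enough; inconclusive = only one of those two criteria met; inactive = neither criterion met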
Target sequence (Q15084 whole entry, looked up): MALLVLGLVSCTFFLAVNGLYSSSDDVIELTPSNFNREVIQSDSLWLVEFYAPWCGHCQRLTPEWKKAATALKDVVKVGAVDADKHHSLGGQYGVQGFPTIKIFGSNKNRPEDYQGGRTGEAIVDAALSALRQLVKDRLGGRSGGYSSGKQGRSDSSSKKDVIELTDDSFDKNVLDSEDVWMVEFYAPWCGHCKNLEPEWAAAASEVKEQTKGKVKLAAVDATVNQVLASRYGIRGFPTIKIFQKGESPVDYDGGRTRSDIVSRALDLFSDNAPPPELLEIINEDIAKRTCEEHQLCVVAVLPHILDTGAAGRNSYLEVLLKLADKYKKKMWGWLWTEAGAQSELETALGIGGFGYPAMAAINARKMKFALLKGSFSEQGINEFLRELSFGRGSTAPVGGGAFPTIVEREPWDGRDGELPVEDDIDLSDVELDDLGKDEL
PvdQ inh – blocks Pseudomonas aeruginosa PvdQ acylase activity | inhibition, % at 10 µM | AID 488965 | 340,000 tested, 0.063% active | purified PvdQ acylase, fluorescence plate reader; in the data active = inhibition above about 30%, passing the limit was not always enough; inconclusive = no clear call, values can overlap the other calls;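 also: 0% = vehicle neutral wells and 100% = reference inhibitor wells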
* hit, by the source's call; ? = inconclusive; nt = no result shown; ! = a repeat was not active.

SMILES	Glyco luc inh	PDI inh	Vif inh	ERp5 inh	PvdQ inh
C=C1N2CCC(CC2)C1(O)c1ccc(C)cc1 (configuration not stated)	-1.0	-3.2	-1.6	nt	-4.3
CN1CCc2nc3ccc(F)cc3c(C(N)=O)c2C1	2.7	11.2	60.2*	nt	-5.3
Cc1ccc(C(=O)O)cc1N=Nc1c(O)[nH]c(=O)[nH]c1=O	-0.4	4.3	-0.2	-14.2	-15.9
O=C(Cc1ccccc1)OCC(=O)c1ccccc1	2.5	-6.5	-0.8	-10.4	-6.9
CC12C=CC(=O)C=C1CC(O)C1C2CCC2(C)C1CCC2(C)O (configuration not stated)	-1.2	12.1	1.1	-4.4	-10.0
O=C1OC(c2ccc([N+](=O)[O-])cc2)=N/C1=C/N1CC2CC(C1)c1cccc(=O)n1C2 (configuration not stated)	2.2	3.7	52.4*	3.7	9.8
Cc1cc(C(=O)Nc2ccc3c(c2)OCCO3)nn1C(C)(C)C	0.1	-5.2	7.7	-9.3	5.2
O=C1OC(c2ccc(Br)cc2)=N/C1=C\N1CC2CC(C1)c1cccc(=O)n1C2 (configuration not stated)	-1.3	2.1	3.3	-38.1	-9.5
CCOC(=O)c1c(-n2c(C)cc(C=C3C(=O)NC(=S)NC3=O)c2C)sc2c1CCCC2	-1.3	-1.8	-0.6	nt	-5.1
O=C(Cc1cc(=O)[nH]c(=O)[nH]1)N1CCN(CCO)CC1	-0.9	nt	24.4	1.0	1.4
CC12CC[C@H]3[C@@H](CCC4(O)C[C@H](O)CCC34/C=N/NC(=O)c3ccccc3O)C1(O)CCC2C1=CC(=O)OC1 (some centres not stated)	31.7*	-1.1	2.1	-2.0	-7.5
O=C(NCNC(=O)NC1C(=O)NC(=O)N1CO)NC1C(=O)NC(=O)N1CO (configuration not stated)	1.0	-7.3	122.8*	0.1	7.4
O=C1NC(=O)C(=Cc2cc([N+](=O)[O-])ccc2N2CCCCC2)C(=O)N1	0.6	15.6	59.0*	7.5	3.0
COc1cc(C(O)CN)ccc1O (configuration not stated)	0.2	2.1	-5.7	-0.4	-5.8
C=CCn1c(O)c(C(CC)=NC(C)c2ccccc2)c(=O)[nH]c1=O (configuration not stated)	25.6*	16.3	15.8	nt	0.2
CCOC(=O)[C@]12Cc3c(cc(OC)c(OC)c3OC)[C@H]1N(C(C)C)C(=O)c1ccccc12	nt	nt	nt	1.3	nt
COc1ccc(C#Cc2ccc([C@H]3[C@H](CO)N4CCCCN(C(=O)Cc5cccnc5)C[C@@H]34)cc2)cc1	nt	nt	nt	27.0*	nt
CC(C)N1C(=O)/C(=C/C=C/c2ccco2)C(=O)N(Cc2ccco2)C1=O	30.3*	5.1	?	nt	-12.5
COc1ccc(CN2C(=O)NC(=O)/C(=C\c3ccco3)C2=O)cc1	2.0	6.1	-3.2	6.3	-1.6
COc1cc(/C=C/[N+](=O)[O-])ccc1O	29.2*	1.7	8.8	3.2	-1.9
CCN1C[C@]2(COC)CC[C@H](O)[C@@]34C5C[C@@H]6[C@@H](OC)C[C@@](O)(C5[C@H]6O)[C@](O)([C@@H](OC)C23)[C@@H]14 (some centres not stated)	1.4	nt	-6.8	1.1	-9.8
O=C(Cc1ccccc1)OCn1nnc2ccccc2c1=O	2.6	14.9	140.0*	11.7	5.5
O=C1NC(=O)N(Cc2ccccc2)C(=O)/C1=C/C=C/c1ccco1	32.1*	-3.2	13.4	6.2	-4.6
CN1CCN(c2ccc([N+](=O)[O-])c(N3CCCCC3)c2)CC1	0.1	-4.7	-4.0	1.6	-7.8
CCc1ccc(CNCCc2ccccc2F)cc1	1.3	11.0	0.5	-5.5	5.5
SMILES	Glyco luc inh	PDI inh	Vif inh	ERp5 inh	PvdQ inh
CCn1nc(/C=C/c2ccccc2)nc2c(=O)n(C)c(=O)nc1-2	-19.3	23.3	8.0	38.1*	-12.6
c1ccc2c(c1)[IH]c1ccccc1-2	53.7*	1.7	-13.7	0.3	-14.1
O=C(Nc1ccc2c(c1)OCO2)c1cn(Cc2ccc(F)cc2)nn1	2.3	-15.1	53.5*	nt	-17.2
COc1ccc(CCNC2(C#N)CCCCC2)cc1OC	0.4	6.8	-9.0	-3.1	nt
Nc1nonc1C(=O)N/N=C/c1ccc([N+](=O)[O-])o1	29.8*	-2.6	-4.6	nt	8.9
COC(=O)C1=Nc2ccccc2/C1=C\c1c(O)n(-c2ccc(OC)cc2)c(=O)[nH]c1=O	-1.7	11.7	2.3	nt	10.6
c1ccc2c(c1)-c1cccc3cccc-2c13	0.6	nt	4.2	2.8	-10.0
COc1ccc(C(=O)N/N=C/C23CC[C@@H](O)CC2(O)CC[C@@H]2[C@@H]3CCC3(C)C(C4=CC(=O)OC4)CCC23O)cc1 (some centres not stated)	37.7*	11.7	-0.9	2.2	-5.9
CN1CCCN(c2ccc([N+](=O)[O-])nc2)CC1	0.2	-0.5	52.4*	0.8	9.2
CC12CC[C@H]3[C@@H](CCC4(O)C[C@H](O)CCC34/C=N/NC(=O)c3ccc(O)cc3)C1(O)CCC2C1=CC(=O)OC1 (some centres not stated)	0.5	1.1	3.7	2.8	-11.3
C=C1C(=O)O[C@@H]2C[C@@H](C)[C@@H]3C=CC(=O)[C@@]3(C)[C@@H](O)[C@H]12	-22.4	16.1	54.3*	5.3	2.7
C=C1N2CCC(CC2)C1(O)c1ccc(C)c(C)c1 (configuration not stated)	-1.1	-6.5	51.2*	nt	3.6
Cc1cc(/C=C2\C(=O)NC(=O)N(Cc3ccccc3)C2=O)c(C)n1C1CC1	-0.3	-9.7	nt	4.0	-6.6
COc1ccc(CC2C(=O)N(C)C(=O)N(C)C2=O)c(OC)c1	1.1	-2.6	3.8	nt	-11.7
CCN1CCN(Cc2ccc(OC(F)(F)F)cc2)CC1	1.9	3.1	0.9	nt	-4.9
O=C(Cc1ccccc1)OCC(=O)c1ccc(F)cc1	-0.6	-0.2	87.3*	4.1	-8.7
Nc1c2c(nc3ccccc13)CCN(Cc1ccccc1)C2	-4.0	17.3	2.7	2.9	-6.3
CCOc1ccccc1-n1c(O)c(C=Nc2ccc(N(CC)CC)cc2)c(=O)[nH]c1=O	29.1*	-4.9	1.5	nt	3.9
ClCCOCCCl	85.1*	nt	-8.8	10.3	-2.3
CN(C)c1ccc(/C=C/c2cc[n+](C)c3ccccc23)cc1	39.5*!	-6.8	12.3	-13.2	-16.9
O=C(Cn1ncc2c3ccccc3n(Cc3cccc(Cl)c3)c2c1=O)N1CCC2(CC1)OCCO2	0.5	8.3	55.8*	-0.3	1.8
CC1NC(=O)NC(=O)C1Br (configuration not stated)	-0.4	6.7	-4.0	-5.9	-18.1
COc1cc(C(O)CNC(C)C)cc(F)c1OC (configuration not stated)	1.7	-9.3	55.2*	3.8	20.0
COc1ccc(C#Cc2ccc([C@@H]3[C@@H](CO)N4CCCCN(C(=O)Cc5cccnc5)C[C@@H]34)cc2)cc1	nt	nt	nt	-1.3	nt
C[CH2][Hg][S]c1ccccc1C(=O)O	63.2*	-8.3	17.2	-0.5	-4.3
COc1cccc(CC(=O)N2CCN(Cc3cccc(Cl)c3)CC2)c1	-5.8	0.9	7.4	4.7	-10.0
